Results from PubChem BioAssay (NCI).
The panel holds about 83,000 compounds, 20% with a hit somewhere; the sample as a whole holds those more often.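 Values shown are percent growth following 48 h exposure of cells in 96-well plates to a single concentration of compound; below 10 was considered active.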 Values without a mark were called inactive. Calls of active or inactive are those of the source.

Experiments:
Test in all cases: NCI-60 one-dose screen, 48 h (100 = growth as untreated, 0 = no growth, -100 = all killed)
Details in all cases: 10 µM
RPMI-8226 leukemia = tested on: RPMI-8226 leukemia
OVCAR-8 ovarian = tested on: OVCAR-8 ovarian
OVCAR-5 ovarian = tested on: OVCAR-5 ovarian
OVCAR-4 ovarian = tested on: OVCAR-4 ovarian
SK-OV-3 ovarian = tested on: SK-OV-3 ovarian
IGROV1 ovarian = tested on: IGROV1 ovarian
OVCAR-3 ovarian = tested on: OVCAR-3 ovarian
HS 578T breast = tested on: HS 578T breast
NCI/ADR-RES ovarian = tested on: NCI/ADR-RES ovarian
T-47D breast = tested on: T-47D breast
BT-549 breast = tested on: BT-549 breast
MDA-MB-435 melanoma = tested on: MDA-MB-435 melanoma
MCF7 breast = tested on: MCF7 breast
HCT-116 colon = tested on: HCT-116 colon
HCC-2998 colon = tested on: HCC-2998 colon
KM12 colon = tested on: KM12 colon
SW-620 colon = tested on: SW-620 colon
MDA-MB-468 breast = tested on: MDA-MB-468 breast

| SMILES | growth (RPMI-8226 leukemia) | growth (OVCAR-8 ovarian) | growth (OVCAR-5 ovarian) | growth (OVCAR-4 ovarian) | growth (SK-OV-3 ovarian) | growth (IGROV1 ovarian) | growth (OVCAR-3 ovarian) | growth (HS 578T breast) | growth (NCI/ADR-RES ovarian) | growth (T-47D breast) | growth (BT-549 breast) | growth (MDA-MB-435 melanoma) | growth (MCF7 breast) | growth (HCT-116 colon) | growth (HCC-2998 colon) | growth (KM12 colon) | growth (SW-620 colon) | growth (MDA-MB-468 breast) |
| --- | --- | --- | --- | --- | --- | --- | --- | --- | --- | --- | --- | --- | --- | --- | --- | --- | --- | --- |
| COc1ccc2[nH]c(O)c(N=NC(=O)c3cc(-c4ccc(C)cc4)nc4ccccc34)c2c1 | 76.4% | 88.5% | 119% | 91.8% | 106% | 102% | 98.3% | 91% | 71.6% | 69% | 139% | 95.4% | 61% | 78.1% | 115% | 95.1% | – | – |
| Cc1cc(C)nc(SCC(=O)Nc2ccc(S(N)(=O)=O)cc2)n1 | 99.5% | 105% | 107% | 112% | 106% | 109% | 113% | 114% | 106% | 105% | 132% | 107% | 96.6% | 111% | 109% | 107% | 116% | 98.2% |
| C=C(C)[C@@H]1CC[C@]2(C(=O)OC)CC[C@]3(C)[C@H](CC[C@@H]4[C@@]5(C)CC[C@H](N)C(C)(C)[C@@H]5CC[C@]43C)[C@@H]12 | -30.7% (active) | -77.4% (active) | -100% (active) | -93.1% (active) | -54.8% (active) | -95.8% (active) | -78.1% (active) | -59.3% (active) | -83% (active) | -73.3% (active) | -63.6% (active) | -97% (active) | -85.4% (active) | -98.3% (active) | -93.6% (active) | -82.3% (active) | – | -97.2% (active) |
| CCCSc1nc(NC2CC2)c(C#N)c(-c2ccc(OC)cc2)n1 | 96.6% | 69.2% | 105% | 84.5% | 115% | 108% | 93.5% | 105% | 68.7% | 88.8% | 88.1% | 106% | 103% | 74.1% | 115% | 107% | 105% | 139% |
| CCCCCCCCCCCCCCCCCCCC(=O)NCCc1c[nH]c2ccc(O)cc12 | 28.2% | 102% | 111% | 98% | 137% | 93.6% | 87.4% | 112% | 96.2% | 103% | 32.3% | 112% | 84.9% | 83.3% | 114% | 88.5% | 112% | 128% |
| N#Cc1ccc(-c2nn(-c3ccc(C(=O)O)cc3)cc2CNc2ccc(Oc3ccccc3)cc2)cc1 | 22.4% | 39.2% | 81.1% | 73.7% | 111% | 74.7% | 45.1% | 53.9% | 17.1% | 22.6% | -5.49% (active) | 63.6% | 59.8% | 16.7% | 11.5% | 16.3% | 59.3% | 103% |
| C=C[C@H]1[C@H](O[C@@H]2OC(CO)[C@@H](O)[C@H](O)C2OC(=O)c2c(O)cc(O)cc2-c2cccc(O)c2)OC=C2C(=O)OCC[C@H]21 (some centres undefined) | 106% | 102% | 100% | 108% | 95.7% | 101% | 112% | 99.7% | 102% | 99.3% | 94.8% | 102% | 93.5% | 94.4% | 106% | 103% | 105% | 96.5% |
| O=c1nc(-c2ccccc2)cc(-c2cc3ccccc3nc2Cl)[nH]1 | -29.4% (active) | -68.1% (active) | 40.9% | 80.6% | 84.8% | 56.8% | 8.83% (active) | 69.6% | -70.1% (active) | 45.5% | 12.9% | 53.5% | 4.69% (active) | -91.6% (active) | 44.9% | -15.4% (active) | -63.6% (active) | 17.2% |
| CN1C/C(=C\c2ccc(O)cc2O)c2[o+]c3cc(O)ccc3cc2C1 | 33% | 62.7% | 72.1% | 68.2% | 105% | 34.8% | -8.86% (active) | 50.1% | 107% | 3.02% (active) | 39.8% | 20.4% | 11% | 16.4% | 25.2% | 25% | – | -16.3% (active) |
| NC1=NC(c2ccccc2Cl)N=C(Nc2nn[nH]n2)N1 (centres undefined) | 99.2% | 102% | 118% | 99.8% | 123% | 115% | 107% | 103% | – | 99.1% | 107% | 102% | 93.3% | 103% | 104% | 100% | 106% | – |
| Cc1ccc(-c2nc3ccc(C(=O)N=Nc4c(O)[nH]c5ccc([N+](=O)[O-])cc45)cc3[nH]2)cc1 | 104% | 75.3% | 101% | 55.2% | 78.9% | 89.2% | 21.9% | 74.6% | 103% | 51.8% | 98.7% | 62.6% | 65.9% | 12.7% | 54% | 104% | 42.2% | 59% |
| O=C(Cn1cc(CSc2nnc3oc4ccccc4n23)nn1)Nc1ccc(Br)cc1 | 93.2% | 16% | 91.6% | 87% | 53.8% | 75% | 87% | 20.3% | 51.3% | 70.5% | 92.1% | 98.1% | 65.3% | 82% | 96.4% | 85.7% | – | 80.1% |
| O=C1Nc2cc(Cl)ccc2/C1=C/c1cccc(OCc2ccccc2)c1 | -34.7% (active) | -65% (active) | 11.9% | 36.7% | 32% | 11.1% | -5.96% (active) | -2.85% (active) | -22.2% (active) | 14.7% | -21.8% (active) | 10.5% | – | 3.32% (active) | -39% (active) | 4.45% (active) | 8.71% (active) | 11.9% |
| Cc1nc2c(cnn2-c2ccccc2)c(=O)n1-c1ccc(NC(=O)c2ccc(F)cc2)cc1 | 35.2% | 63.7% | 97.9% | 40.1% | 111% | 73.5% | 85.4% | 78.7% | 42.8% | 18% | 46% | 53.8% | 35.8% | 48.3% | 79.9% | 64.1% | 76.5% | 14.5% |
| CN1CCN(Cc2ccc(C(=O)Nc3cccc(Nc4ccc5c(O)cccc5n4)c3)cc2C(F)(F)F)CC1 | -10.6% (active) | -19.5% (active) | -48.7% (active) | -13.1% (active) | -46.6% (active) | -54.6% (active) | -23% (active) | -37.5% (active) | -0.427% (active) | -36.8% (active) | -58.4% (active) | -91.6% (active) | – | -43.9% (active) | -93.2% (active) | -76.7% (active) | -84% (active) | -92.7% (active) |
| COc1cc(NC(=O)c2cc(-c3ccc(F)cc3F)ccc2O)cc(OC)c1OC | 12% | 48% | 111% | 17.3% | 34.5% | 38% | 26.1% | 26.1% | 41.5% | -10.1% (active) | 4.31% (active) | 36.2% | – | 42.5% | 63.9% | 29.8% | 55.3% | – |
| c1ccc(C(=C(c2ccc(OCCN3CCCCC3)cc2)c2ccc(OCCN3CCCCC3)cc2)C2CCCC2)cc1 | -51.4% (active) | -48.8% (active) | -22.5% (active) | 1.48% (active) | -45.3% (active) | -85.8% (active) | -92.9% (active) | -9.63% (active) | 101% | -1.48% (active) | -54.7% (active) | -98.5% (active) | -71.1% (active) | -62.8% (active) | -99.5% (active) | -80.5% (active) | – | -87.8% (active) |
